Molecules are shown by their SMILES.

A short description of the experiment: small-molecule microarray binders of probe aLefty2, primary screen, biochemical, biotinylated probe, 635/667 nm fluorescence (AID 1094).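 Further: score merges spot fluorescence near 667 nm with spot signal-to-noise ratio.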 The settings on record: higher = more signal.
Take `CCc1oc(CC[C@@H](CO)NC(=O)NCCn2cc(C3(O)CCCCC3)nn2)c(C(=O)OC)c1C(=O)OC`: the composite z-score is -0.0615. For `O=C1C2C=CC(C(O)c3c(F)cccc3Cl)N(Nc3ccccc3)C2C(=O)N1c1ccccc1` (stereo not given) the value was 0.0313; for `COc1ccc(C(=O)Nc2ccc(CN3C(=O)[C@@]4(O[C@@H](CCO)[C@H]([Si](C)(C)c5ccc(OC)cc5)[C@H]4C)c4ccccc43)cc2)cc1`, 0.0217. To `CC(C)c1ccc(NN2C(C(O)c3cc(C(F)(F)F)cc(C(F)(F)F)c3)C=CC3C(=O)N(c4ccccc4)C(=O)C32)cc1` (stereo not given) belongs -0.0831. To `CC(=O)NCCCC[C@@H]1NC(=O)[C@@H]2C[C@H](C(=O)NCCCCCCNC(=O)CS)[C@H](c3cccc(OCCO)c3)N2C1=O` belongs 0.498; to `O=C1c2ccccc2[C@@]2(Cc3ccccc3N(CCN3CCOCC3)C2=O)[C@H](c2ccc(CO)cc2)N1Cc1ccccc1`, -0.156. For `CCCCCN1CC=CC23O[C@@H]4/C=C\CCCOC(=O)C4[C@H]2C(=O)N(C(CO)C(C)C)[C@@H]3C1=O` (stereo not given in full), the composite z-score was -0.124. To `CN1C(=O)[C@]2(Cc3ccccc3)N=C(c3ccc(OCCCO)cc3)O[C@@H]2c2ccccc21` belongs -0.0354; to `COc1ccc(CCNC(=O)[C@@H]2c3ccccc3C(=O)N(C3Cc4ccccc4C3)[C@H]2c2ccc(CO)cc2)cc1`, 0.0349; to `COc1cc2c(cc1OC)CN(C(=O)[C@H]1[C@@H]3C(=O)O[C@@H](c4ccccc4)[C@@H](c4ccccc4)N3[C@@H](c3ccc(O)cc3)[C@]13C(=O)Nc1ccc(C#CC4=CCCCC4)cc13)CC2`, 0.0857. `CCCC=C(CCC)[C@@H](NS(=O)(=O)c1cccs1)c1ccc(C(=O)OC)cc1`: the composite z-score was -0.0375. Molecule `C[C@@]1([C@@H](NC(=O)c2ccccc2)c2ccc(-c3ccccc3)cc2)C[C@H]1C1CCCCC1` yielded a composite z-score of 0.527.

`C=CCC(OC(C)=O)[C@@H]1[C@@H](N(Cc2ccc(-c3cccc(C(F)(F)F)c3)o2)C(=O)Cc2ccc(F)cc2)c2cc(OCCCO)ccc2N1C(=O)Cc1ccc(OC)cc1` (stereo not given in full) gave a composite z-score of 0.454. To `COC(=O)c1c(CC[C@@H](CO)NC(=O)N[C@@H](C)Cn2cc(C3(O)CCCCC3)nn2)oc(C(C)=O)c1C(=O)OC` belongs 0.0621. For `C=CCC(OC(C)=O)[C@@H]1[C@@H](N(Cc2ccc(-c3cccc(C(F)(F)F)c3)o2)C(=O)c2ccc(-c3ccccc3)cc2)c2cc(OCCCO)ccc2N1C(=O)c1ccc(-c2ccccc2)cc1` (stereo not given in full) the value was 0.0869; for `COCCOC(=O)N1C(=O)[C@@]2(c3cc(C#Cc4ccc(OC)cc4)ccc31)[C@H](C(N)=O)[C@H]1C(=O)O[C@H](c3ccccc3)[C@H](c3ccccc3)N1[C@@H]2c1ccccc1OCCO`, 0.306. To `CCN(CC)c1ccc(N2CC=CC34O[C@@H]5/C=C\CCCOC(=O)C5[C@H]3C(=O)N(CCO)[C@@H]4C2=O)cc1` (stereo not given in full) belongs -0.253; to `CC(C)N1C(=O)[C@@]2(Cc3ccccc31)c1ccccc1C(=O)N(C1CCCCC1)[C@H]2c1ccc(CO)cc1`, -0.132.

The molecule `CN(C)C(=O)[C@]1(Cc2ccccc2CN=[N+]=[N-])N=C(c2ccc(OCCCO)cc2)O[C@@H]1c1ccccc1CN=[N+]=[N-]` yielded a composite z-score of 0.0112. To `O=C1c2ccccc2[C@](Cc2ccccc2I)(C(=O)NC2CC2)[C@H](c2ccc(CO)cc2)N1Cc1ccccc1` belongs -0.0741. For `COCCOC(=O)N1C(=O)[C@@]2(c3cc(C#CC4(O)CCCCCC4)ccc31)[C@H](c1ccc(O)cc1)N1[C@H](c3ccccc3)[C@H](c3ccccc3)OC(=O)[C@H]1[C@@H]2C(=O)Nc1nc2ccccc2s1` the value was 1.04. To `C=CCOC(=O)[C@H]1[C@@H]2C(=O)O[C@@H](c3ccccc3)[C@@H](c3ccccc3)N2[C@@H](c2ccc(OCCOC(=O)[C@@H]3C[C@@H]4C(=O)N5CCC[C@H]5C(=O)N4[C@@H]3c3cccc(OCCO)c3)cc2)[C@]12C(=O)Nc1ccccc12` belongs 0.108. `C#CCN(CC=C(C)C)[C@H](CO)c1ccccc1` gave a composite z-score of -0.0518. For `C=C[C@H](COC(C)=O)N(C(=O)OC(C)(C)C)S(=O)(=O)c1ccc(Br)cc1` the value was 0.518; for `COc1ccc(C(O)C2C=CC3C(=O)N(c4ccccc4)C(=O)C3N2Nc2ccccc2F)cc1OCc1ccccc1` (stereo not given), 0.312; for `CCOC(=O)C1=CCC(c2ccc(C)cc2)N(S(=O)(=O)c2ccc(C)cc2)C1` (stereo not given), 0.0283.

In turn, `COCC(=C=CC[C@H](O)c1ccccc1OCCO)C[C@H](O)c1cc(Cl)cc(Cl)c1O` yielded a composite z-score of -0.0653. Molecule `COCCOC(=O)N1C(=O)[C@@]2(c3cc(C#CC4=CCCCC4)ccc31)[C@H](C(=O)Nc1nc3ccccc3s1)[C@H]1C(=O)O[C@H](c3ccccc3)[C@H](c3ccccc3)N1[C@@H]2c1ccccc1OCCO` registered a composite z-score of 0.255.

In turn, `CC(C)C[C@@H]1NC(=O)[C@H]2C[C@@H](C(=O)NCCCCCCN)[C@@H](c3ccc(O)cc3)N2C1=O` showed a composite z-score of 0.679. To `COCCCNC(=O)[C@@]1(Cc2ccccc2)N=C(c2ccc(OCCCO)cc2)O[C@H]1c1ccccc1` belongs 0.355; to `CN(C)C(=O)[C@]1(Cc2ccccc2N=[N+]=[N-])N=C(c2ccc(OCCCO)cc2)O[C@@H]1c1ccccc1`, 0.149. To `CN1C(=O)C2C=CC(C(O)c3ccccc3)N(Nc3ccccc3)C2C1=O` (stereo not given) belongs 0.0105; to `CCOC(=O)C[C@H]1[C@H](OC(=O)Cc2ccc3c(c2)OCO3)[C@@H](NC(=O)c2ccc(-c3ccccc3)cc2)c2cc(OCCCO)ccc2N1C(=O)Cc1ccc(OC)cc1`, 0.0163; to `O=C1c2ccccc2[C@](Cc2ccccc2I)(C(=O)NC2CC2)[C@H](c2ccc(CO)cc2)N1C1CCCCC1`, -0.224.

The molecule `C=CCOC(=O)[C@@H]1[C@H]2C(=O)O[C@H](c3ccccc3)[C@H](c3ccccc3)N2[C@H](c2ccc(OCCOC(=O)[C@@H]3C[C@@H]4C(=O)N5CCC[C@H]5C(=O)N4[C@@H]3c3ccc(O)cc3)cc2)[C@@]12C(=O)Nc1ccc(I)cc12` came in with a composite z-score of -0.207.

The values above are taken from PubChem BioAssay.
